# Measurements taken from publication PMC7862700, “An all-to-all approach to the identification of sequence-specific readers for epigenetic DNA modifications on cytosine”.
# Assays:
# Assay in all cases: DAPPL (digital affinity profiling via proximity ligation, sequencing); 10 mM Tris-HCl pH 7.5, 50 mM NaCl, 1 mM DTT, 4% glycerol, room temperature, 30 min; GST-TFs on glutathione beads, 16-mer random dsDNA library, 0.1% formaldehyde crosslink after washing; high values mean tight binding
# Conditions in all cases: protein: recombinant; tags: N-terminal GST; dsDNA, one strand shown
# ETV1 = ETV1 (Homo sapiens, UniProt P50549 1-477)
# Procedure, shortened: (§1)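 In yeast, human transcription factors were expressed with a GST fusion, then pulled down on glutathione beads and given DNA barcodes. Pooled with a tag-only sample, they were exposed to 200 nmole of a 16-mer random double-stranded DNA library (Tris/NaCl/DTT/glycerol buffer, room temperature, 30 min), washed, crosslinked with 0.1% formaldehyde, proximity-ligated using BsaI/T4 ligase for 1 h at 37 °C, PCR-amplified and read on an Illumina NextSeq500. Each hexamer's frequency of reads for a factor, divided by the matching frequency for the tag-only sample, gives the binding signal.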
# ERF = molecular target: T1, ERF (Homo sapiens, UniProt P50548 1-548)
# T1 sequence: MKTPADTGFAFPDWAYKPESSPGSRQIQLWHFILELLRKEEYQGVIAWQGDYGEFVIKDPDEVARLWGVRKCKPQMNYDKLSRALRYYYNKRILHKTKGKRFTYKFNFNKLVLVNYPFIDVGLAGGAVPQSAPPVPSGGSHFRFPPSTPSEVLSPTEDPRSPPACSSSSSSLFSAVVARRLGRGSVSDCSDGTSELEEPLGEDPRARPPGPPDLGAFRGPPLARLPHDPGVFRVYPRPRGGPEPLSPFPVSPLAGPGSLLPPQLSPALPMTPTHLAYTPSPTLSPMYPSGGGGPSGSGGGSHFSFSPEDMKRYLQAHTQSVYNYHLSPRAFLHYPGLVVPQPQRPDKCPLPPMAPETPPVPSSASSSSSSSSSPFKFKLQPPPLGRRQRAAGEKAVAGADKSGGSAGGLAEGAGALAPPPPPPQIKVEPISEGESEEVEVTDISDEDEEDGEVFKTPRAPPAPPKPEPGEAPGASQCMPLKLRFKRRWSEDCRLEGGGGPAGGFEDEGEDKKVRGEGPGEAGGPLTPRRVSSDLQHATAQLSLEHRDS
# Procedure, shortened: as §1
# ETV3L = molecular target: T2, ETV3L (Homo sapiens, UniProt Q6ZN32 1-361)
# T2 sequence: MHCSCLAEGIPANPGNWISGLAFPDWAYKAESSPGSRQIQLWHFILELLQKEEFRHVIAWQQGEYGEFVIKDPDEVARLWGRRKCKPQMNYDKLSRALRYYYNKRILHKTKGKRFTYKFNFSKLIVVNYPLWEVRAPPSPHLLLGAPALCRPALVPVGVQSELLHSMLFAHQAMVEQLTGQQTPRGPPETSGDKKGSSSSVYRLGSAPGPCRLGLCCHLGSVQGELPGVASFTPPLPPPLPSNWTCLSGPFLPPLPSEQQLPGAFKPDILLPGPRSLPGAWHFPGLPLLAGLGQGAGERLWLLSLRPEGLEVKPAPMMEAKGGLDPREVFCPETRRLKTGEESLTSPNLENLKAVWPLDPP
# Procedure, shortened: as §1
# ETS2 = molecular target: T3, ETS2 (Homo sapiens, UniProt P15036 1-469)
# T3 sequence: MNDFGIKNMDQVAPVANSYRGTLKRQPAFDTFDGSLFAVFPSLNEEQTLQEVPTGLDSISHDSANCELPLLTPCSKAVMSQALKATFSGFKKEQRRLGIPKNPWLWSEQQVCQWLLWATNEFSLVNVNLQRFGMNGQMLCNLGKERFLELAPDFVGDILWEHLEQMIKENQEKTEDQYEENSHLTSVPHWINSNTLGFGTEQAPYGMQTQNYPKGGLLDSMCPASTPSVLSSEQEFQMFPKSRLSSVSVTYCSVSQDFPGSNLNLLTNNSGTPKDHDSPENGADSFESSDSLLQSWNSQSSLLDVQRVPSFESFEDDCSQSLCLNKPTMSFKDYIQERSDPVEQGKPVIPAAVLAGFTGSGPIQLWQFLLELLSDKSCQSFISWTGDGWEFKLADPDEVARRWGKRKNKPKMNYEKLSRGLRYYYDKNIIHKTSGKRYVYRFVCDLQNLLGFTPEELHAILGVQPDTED
# Procedure, shortened: as §1
# SPDEF = molecular target: T4, SPDEF (Homo sapiens, UniProt O95238 1-335)
# T4 sequence: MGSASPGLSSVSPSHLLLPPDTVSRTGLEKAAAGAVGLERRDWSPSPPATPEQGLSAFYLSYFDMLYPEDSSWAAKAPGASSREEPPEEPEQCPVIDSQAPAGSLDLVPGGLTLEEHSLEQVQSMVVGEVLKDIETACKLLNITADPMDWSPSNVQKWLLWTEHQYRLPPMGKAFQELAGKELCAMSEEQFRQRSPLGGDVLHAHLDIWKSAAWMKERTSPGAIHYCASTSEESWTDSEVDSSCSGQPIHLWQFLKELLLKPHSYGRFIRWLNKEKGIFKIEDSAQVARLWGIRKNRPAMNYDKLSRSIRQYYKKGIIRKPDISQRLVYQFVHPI
# Procedure, shortened: as §1
# ETV7 = molecular target: T5, ETV7 (Homo sapiens, UniProt Q9Y603 1-341)
# T5 sequence: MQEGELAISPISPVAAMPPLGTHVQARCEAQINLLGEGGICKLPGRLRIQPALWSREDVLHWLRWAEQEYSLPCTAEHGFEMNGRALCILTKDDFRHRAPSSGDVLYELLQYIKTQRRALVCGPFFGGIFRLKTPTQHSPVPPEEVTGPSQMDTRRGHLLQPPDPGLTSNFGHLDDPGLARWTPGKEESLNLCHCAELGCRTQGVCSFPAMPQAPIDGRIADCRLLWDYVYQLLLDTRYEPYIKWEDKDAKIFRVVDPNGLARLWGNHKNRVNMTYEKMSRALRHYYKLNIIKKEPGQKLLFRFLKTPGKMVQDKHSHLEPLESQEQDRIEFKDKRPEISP
# Procedure, shortened: as §1
# ELF5 = molecular target: T6, ELF5 (Homo sapiens, UniProt Q9UKW6-2 1-255)
# T6 sequence: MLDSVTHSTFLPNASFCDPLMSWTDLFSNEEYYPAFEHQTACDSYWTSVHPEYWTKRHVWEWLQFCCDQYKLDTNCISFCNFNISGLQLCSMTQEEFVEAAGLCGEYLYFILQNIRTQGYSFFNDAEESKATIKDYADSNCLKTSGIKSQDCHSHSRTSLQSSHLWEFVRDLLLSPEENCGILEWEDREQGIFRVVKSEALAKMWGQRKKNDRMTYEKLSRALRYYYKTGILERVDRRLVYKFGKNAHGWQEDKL
# Procedure, shortened: as §1
# ETV3 = molecular target: T7, ETV3 (Homo sapiens, UniProt P41162-2 1-143)
# T7 sequence: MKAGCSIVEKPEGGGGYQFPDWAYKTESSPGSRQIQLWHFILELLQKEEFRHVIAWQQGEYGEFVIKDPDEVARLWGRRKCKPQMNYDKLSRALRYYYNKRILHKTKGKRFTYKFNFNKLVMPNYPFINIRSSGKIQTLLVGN
# Procedure, shortened: as §1
# ETV6 = ETV6 (Homo sapiens, UniProt P41212 1-452)
# Procedure, shortened: as §1
# Chain of ETV6 (P41212 whole entry): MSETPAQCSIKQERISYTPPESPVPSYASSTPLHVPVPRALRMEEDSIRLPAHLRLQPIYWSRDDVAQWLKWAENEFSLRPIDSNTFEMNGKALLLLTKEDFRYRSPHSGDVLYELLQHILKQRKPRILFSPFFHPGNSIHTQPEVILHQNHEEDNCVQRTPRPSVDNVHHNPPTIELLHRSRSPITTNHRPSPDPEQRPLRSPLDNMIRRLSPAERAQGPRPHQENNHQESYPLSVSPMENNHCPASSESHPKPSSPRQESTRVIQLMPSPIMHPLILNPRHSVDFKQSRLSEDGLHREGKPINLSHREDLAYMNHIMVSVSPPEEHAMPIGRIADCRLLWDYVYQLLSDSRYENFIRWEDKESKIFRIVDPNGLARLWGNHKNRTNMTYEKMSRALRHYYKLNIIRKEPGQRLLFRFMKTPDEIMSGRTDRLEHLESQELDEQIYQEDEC
# Chain of ETV1 (P50549 whole entry, the tested form may be a part): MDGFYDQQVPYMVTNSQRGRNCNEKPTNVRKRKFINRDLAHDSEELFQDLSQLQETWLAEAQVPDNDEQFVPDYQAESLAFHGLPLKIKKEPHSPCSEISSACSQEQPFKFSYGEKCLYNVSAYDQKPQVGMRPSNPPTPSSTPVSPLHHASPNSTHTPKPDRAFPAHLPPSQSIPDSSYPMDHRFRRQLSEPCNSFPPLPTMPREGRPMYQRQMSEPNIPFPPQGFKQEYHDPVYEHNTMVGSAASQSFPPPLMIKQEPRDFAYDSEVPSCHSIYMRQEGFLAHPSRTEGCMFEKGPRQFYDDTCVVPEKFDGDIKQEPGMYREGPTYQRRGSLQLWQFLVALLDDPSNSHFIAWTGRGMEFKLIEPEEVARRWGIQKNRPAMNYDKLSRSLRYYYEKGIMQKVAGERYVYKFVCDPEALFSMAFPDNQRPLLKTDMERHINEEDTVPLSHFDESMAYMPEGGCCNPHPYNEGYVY
sequence,measurement,setting,value
ATTCTT,binding signal,ETV1,"1.56 fold enrichment (6-mer frequency, TF over GST control)"
same,binding signal,ERF,"1.3 fold enrichment (6-mer frequency, TF over GST control)"
same,binding signal,ETV3L,"1.46 fold enrichment (6-mer frequency, TF over GST control)"
same,binding signal,ETS2,"1.41 fold enrichment (6-mer frequency, TF over GST control)"
same,binding signal,SPDEF,"1.34 fold enrichment (6-mer frequency, TF over GST control)"
same,binding signal,ETV7,"1.54 fold enrichment (6-mer frequency, TF over GST control)"
same,binding signal,ELF5,"1.4 fold enrichment (6-mer frequency, TF over GST control)"
same,binding signal,ETV3,"1.48 fold enrichment (6-mer frequency, TF over GST control)"
same,binding signal,ETV6,"1.46 fold enrichment (6-mer frequency, TF over GST control)"
